From the supplement of paper PMC8183993
Where a name gives a salt, the structure may show the parent alone. ± gives the standard deviation of the averaged measurements. The full ranking holds about 3,100 compounds; the median of “mean cytoplasmic OPP incorporation (global translation) relative to DMSO” is about 100, and the lowest 2% start at about 56. Only a selection was taken, and the lowest values are over-represented in it overall.

Test system: U2OS
Assay: mean cytoplasmic OPP incorporation (global translation) relative to DMSO (% of DMSO); higher = more protein synthesis
Conditions: 10 µM; 24 h
Protocol: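 Primary image-based screen in U2OS cells: compounds at 10 uM for 24 h, then a 1 h o-propargyl-puromycin (OPP) pulse, click labelling, and high-throughput microscopy. Mean cytoplasmic OPP intensity and nuclei count were normalised to DMSO wells within each plate (DMSO = 100) and averaged over triplicate plates.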

SMILES	mean cytoplasmic OPP incorporation
C[C@]12CC[C@H](O)C[C@H]1CC[C@@H]1[C@@H]2CC[C@]2(C)[C@@H](C3=CC(=O)OC3)CC[C@]12O [Digitoxigenin]	26.3
C[C@]12CC[C@H](O)C[C@@H]1CC[C@@H]1[C@@H]2CC[C@]2(C)C(=O)CC[C@@H]12	95.2
CC(=O)[C@H]1CC[C@H]2[C@@H]3CC[C@H]4C[C@H](O)CC[C@]4(C)[C@H]3C(=O)C[C@]12C [Alfaxalone]	102
CC(=O)O[C@H]1C[C@H](O[C@H]2[C@@H](O)C[C@H](O[C@H]3[C@@H](O)C[C@H](O[C@H]4CC[C@@]5(C)[C@H](CC[C@@H]6[C@@H]5C[C@@H](O)[C@]5(C)[C@@H](C7=CC(=O)OC7)CC[C@]65O)C4)O[C@@H]3C)O[C@@H]2C)O[C@H](C)[C@H]1O[C@@H]1O[C@H](CO)[C@@H](O)[C@H](O)[C@H]1O [Lanatoside C]	27.8
C[C@]12CC[C@H](O)C[C@@H]1CC[C@@H]1[C@@H]2CC[C@]2(C)C(=O)CC[C@@H]12 [Epiandrosterone]	90.1
C[C@]12CC[C@@H](O)C[C@H]1CC[C@@H]1[C@@H]2CC[C@]2(C)C(=O)CC[C@@H]12 [3-alpha-Hydroxy-5-beta-androstan-17-one]	89.8
C[C@]12CC[C@@H](O)C[C@@H]1CC[C@@H]1[C@@H]2CC[C@]2(C)C(=O)CC[C@@H]12 [Androsterone]	97.1
C[C@]12CC[C@H](O)C[C@H]1CC[C@@H]1[C@@H]2C[C@@H](O)[C@]2(C)[C@@H](C3=CC(=O)OC3)CC[C@]12O [Digoxigenin]	32
CN(C)CCN(C)CCc1ccc(Cl)c(Cl)c1 [BD 1047 dihydrobromide]	105
CN(C(=O)Cc1ccc(Cl)c(Cl)c1)[C@H](CN1CCCC1)c1ccccc1 [ICI-199,441 hydrochloride]	111
CCCN(CCC)[C@@H]1CCc2c(OC)cccc2[C@@H]1C [(+)-UH 232 maleate]	102
NC(C(=O)O)c1nn[nH]n1 (racemic) [(RS)-(Tetrazol-5-yl)glycine]	102
CC1(C)[C@@H](O)C[C@H]2[C@](C)(O)[C@@H]3CC[C@@H]4[C@@H](O)[C@@]3(C[C@@H](O)[C@@]21O)C[C@@]4(C)O [Grayanotoxin III]	102
Clc1ccc(C2=CCCC3CCC2N3)cn1 (stereo unspecified) [UB 165 fumarate]	97.7
CCC(Oc1ccc(Cl)cc1)C(=O)OC1C[C@H]2CC[C@@H](C1)N2C (stereo partly specified) [SM-21 maleate]	106
N=C(NCc1ccc(Cl)cc1)SCCCc1c[nH]cn1 [Clobenpropit dihydrobromide]	95.4
CC(N)Cc1cnc[nH]1 (stereo unspecified)	101
C=CCN1CC[C@]2(C)c3cc(O)ccc3C[C@H]1C2C (single isomer, unassigned; (+))	105
COc1ccc(C(=O)O[C@H]2CC[C@@]3(C)[C@@H]4CC[C@H]5[C@]6(O)C[C@H](O)[C@@]7(O)[C@@H](CN8C[C@@H](C)CC[C@H]8[C@@]7(C)O)[C@]6(O)C[C@@]53O[C@]24O)cc1OC [Veratridine]	108

SMILES	mean cytoplasmic OPP incorporation
COc1ccc2[nH]cc(C3=CCNCC3)c2c1	101
CC(C)(Cc1c[nH]c2ccc(Cl)cc12)NCCOc1ccccc1OCC1CC1	55.1
Cn1cc(C(=O)C(=O)N[C@H]2CN3CCC2CC3)c2ccccc21	99.4
OC(Cc1ccncc1)C(Cl)(Cl)Cl (stereo unspecified)	104
C=C(C)CN1CC[C@@]23c4c5ccc(O)c4O[C@H]2c2[nH]c4ccccc4c2C[C@]3(O)C1C5 [SDM25N hydrochloride]	95.8
O=Cc1cn(Cc2ccc(Cl)cc2)c2ccccc12 [Oncrasin 1]	83.4
CN1C(=O)[C@]23CC4=CC=C[C@H](O)[C@H]4N2C(=O)[C@@]1(CO)SS3 [Gliotoxin]	33.6
CCC[C@@H]1CC2=CC(=O)CC[C@]2(C)[C@H]2CC[C@@]3(C)[C@@H](CC[C@@]3(O)CCC(=O)O)[C@H]12	96.1
Oc1ccc2c3c1O[C@H]1c4c(c5ccccc5n4Cc4ccccc4)C[C@@]4(O)C(C2)N(CC2CC2)CC[C@]314 [N-Benzylnaltrindole hydrochloride]	111
Cc1nc(N)sc1CCN [Amthamine dihydrobromide]	107
C[C@@H]1O[C@@H](O[C@H]2C[C@@H](O)[C@]3(CO)[C@H]4[C@H](O)C[C@]5(C)[C@@H](C6=CC(=O)OC6)CC[C@]5(O)[C@@H]4CC[C@]3(O)C2)[C@H](O)[C@H](O)[C@H]1O [Ouabain]	47 ± 1.8
Cc1ncc(CN2CC=C(c3ccccc3)CC2)c(N)n1	101
CC(CN)CC(=O)O (stereo unspecified) [3-Methyl-GABA]	102
CC1(C)[C@H](C(=O)O[C@H](C#N)c2cccc(Oc3ccccc3)c2)[C@@H]1C=C(Br)Br [Deltamethrin]	101
O=C1NC(=O)c2c1c1c3ccccc3n3c1c1c2c2ccccc2n1[C@H]1CC[C@@H]3O1	91.2
O=C(O)C1=CCCN(CCOC(c2ccc(C(F)(F)F)cc2)c2ccc(C(F)(F)F)cc2)C1 [CI 966 hydrochloride]	97.6
COc1cc(N)c(Cl)cc1C(=O)NC1CN2CCC1CC2 (stereo unspecified) [Zacopride hydrochloride]	104
C[CH2][Hg][S]c1ccccc1C(=O)[O-].[Na+] [Thimerosal]	15.5
O=C(O)/C=C/CO [trans-4-Hydroxycrotonic acid]	105

SMILES	mean cytoplasmic OPP incorporation
C[C@@H]1C[C@@H]([C@H](O)CC2CC(=O)NC(=O)C2)C(=O)[C@@H](C)C1 [Cycloheximide]	52.1 ± 35
CC[N+](CC)(CCCNC1=CC(=O)C(NCCC[N+](CC)(CC)Cc2ccccc2)=CC1=O)Cc1ccccc1 [Benzoquinonium dibromide]	101
O=C1CSC(c2ccccc2Cl)c2cc(Cl)ccc2N1 (stereo unspecified)	101
CCOC(=O)c1ncn2c1CN(C)C(=O)c1cc(N=[N+]=[N-])ccc1-2	91.9
Cn1c2c(c3ccccc31)CCNCC2	97.4
Fc1ccc(C(OCCN2CCN(C/C=C/c3ccccc3)CC2)c2ccc(F)cc2)cc1	102
CCCOc1ccc2[nH]cc(C3=CCNCC3)c2n1	103
CC(=O)O[C@H]1CC[C@@]2(C)C(=CC[C@@H]3[C@@H]2CC[C@]2(C)C(=O)CC[C@@H]32)C1 [Dehydroisoandosterone 3-acetate]	83.5
C[C@@H]1CC[C@@]2(OC1)O[C@H]1C[C@H]3[C@@H]4CC=C5C[C@@H](O[C@@H]6O[C@H](CO)[C@@H](O[C@@H]7O[C@@H](C)[C@H](O)[C@@H](O)[C@H]7O)[C@H](O)[C@H]6O[C@@H]6O[C@@H](C)[C@H](O)[C@@H](O)[C@H]6O)CC[C@]5(C)[C@H]4CC[C@]3(C)[C@H]1[C@@H]2C [Dioscin (Collettiside III)]	50.2
C=CCN1C[C@H](C)N([C@H](c2ccc(C(=O)N(CC)CC)cc2)c2cccc(O)c2)C[C@H]1C	111
Oc1ccc2c3c1O[C@H]1c4[nH]c5c(c4C[C@@]4(O)[C@@H](C2)N(CC2CC2)CC[C@]314)C[C@@]1(O)[C@H]2Cc3ccc(O)c4c3[C@@]1(CCN2CC1CC1)[C@H]5O4 [nor-Binaltorphimine dihydrochloride]	102
O=C1/C(=C/c2ccccc2)C[C@@]2(O)[C@H]3Cc4ccc(O)c5c4[C@@]2(CCN3CC2CC2)[C@H]1O5 [BNTX maleate]	34.8
O=C1CC[C@@]2(O)[C@H]3Cc4ccc(O)c5c4[C@@]2(CCN3CC2CC2)[C@H]1O5 [Naltrexone hydrochloride dihydrate]	108
NCC(CS(=O)(=O)O)c1ccc(Cl)cc1 (stereo unspecified) [Saclofen]	104
C[C@@H]1O[C@@H](O[C@@H]2C=C3CC[C@@H]4[C@H](CC[C@]5(C)[C@@H](c6ccc(=O)oc6)CC[C@]45O)[C@@]3(C)CC2)[C@H](O)[C@H](O)[C@H]1O [Proscillaridin A]	17.5
Cc1ccc2cc3c(ccc4ccccc43)c3c2c1CC3 [3-Methylcholanthrene]	114
O=C(O)CCC(CP(=O)(O)O)C(=O)O (stereo unspecified) [PMPA (NAALADase inhibitor)]	105
CCOc1cncc(/C=C/CCNC)c1 [TC 2559 difumarate]	97.5
